Bioassay records: PubChem BioAssay, National Center for Advancing Translational Sciences (NCATS)
Cruzain noTriton: inhibitors of Trypanosoma cruzi cruzain without detergent. purified cruzain, Z-FR-AMC fluorescence, no detergent. P25779. 200,000 tested, 2.3% active. AID 1476. Potency, µM, without a hit: max response, negative = inhibition, most hits filed as inhibitors;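 note: plate controls were enzyme without inhibitor for no effect and buffer without enzyme for full effect; nearly all actives have a fitted effect of over 40% in size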
Target sequence (P25779 123-467 limits assumed): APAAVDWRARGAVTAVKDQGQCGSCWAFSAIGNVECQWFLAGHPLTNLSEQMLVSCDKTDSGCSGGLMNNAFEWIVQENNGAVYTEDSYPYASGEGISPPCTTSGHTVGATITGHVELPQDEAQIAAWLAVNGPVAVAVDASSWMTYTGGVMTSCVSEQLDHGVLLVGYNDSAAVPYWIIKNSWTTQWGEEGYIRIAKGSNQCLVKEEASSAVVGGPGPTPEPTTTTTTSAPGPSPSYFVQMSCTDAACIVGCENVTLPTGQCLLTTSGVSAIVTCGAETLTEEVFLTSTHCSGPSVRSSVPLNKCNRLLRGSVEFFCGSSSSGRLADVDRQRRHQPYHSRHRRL
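Purified cruzain at 1.5 nM, pre-incubated 15 min with compound at room temperature in 100 mM sodium acetate pH 5.5, 5 mM DTT, 0.00005% Triton X-100. Reaction started with 2 uM Z-FR-AMC; AMC fluorescence increase over 60 s gives rate.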
Cruzain Triton: cruzain (T. cruzi) inhibition with detergent. purified cruzain, Z-FR-AMC fluorescence, 0.01% Triton. 200,000 tested, 0.43% active. P25779. Potency, µM, without a hit: max response, negative = inhibition, hits mostly inhibitors;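 note: plate controls were neutral wells for no effect and buffer without enzyme for full effect; nearly all actives have a fitted effect of over 40% in size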
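Steps: dispense cruzain (1.5 nM final) in acetate buffer pH 5.5 with DTT and 0.01% Triton X-100; pin-transfer compounds; incubate 15 min RT; add Z-FR-AMC (2 uM final); read fluorescence every 30 s, using the 60 s intensity change.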
Papain inh: papain (Carica papaya) inhibition counter-screen; purified papain, Z-FR-AMC fluorescence cleavage; 410 tested, 41% active; AID 2161; Potency, µM, for the others: max response, negative = inhibition, actives largely listed as inhibitors; shares compounds with Cruzain Triton;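 note: 0% = no-compound wells and -100% = no-enzyme wells; nearly all actives have a fitted effect of over 35% in size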
* = called active by the depositor. In the library only some 2.5% were active in any assay of this set; here they are far more common. Calls come from the whole dose curve; as a rule, active = well fitted curve in the direction sought with a large enough effect; inconclusive = small, poorly fitted or top-dose-only effect, or another doubt; inactive = no such curve, though single readings can be large; an effect the other way counts as inactive or inconclusive. Potency is the fitted concentration of half-maximal effect.

`COc1ccc(S(=O)(=O)N(C)c2ccc(OCC(=O)Nc3cc(C)on3)cc2)cc1` gave Cruzain noTriton -7.0% and Cruzain Triton -1.2%.
Screening Cc1ccc(S(=O)(=O)O[C@H]2CC(C(C)(C)C)CC[C@@H]2c2ccccc2)cc1 (stereo partly specified) returned Cruzain noTriton -4.9% and Cruzain Triton 1.4%.
Screening COc1cccc(CSc2nc3n(n2)C(CC(C)C)C(C(=O)Nc2ccccc2OC)=C(C)N3)c1 (stereo unspecified) returned Cruzain noTriton -2.8% and Cruzain Triton 0.9%.
Cc1c2cnn(CC(=O)N3CCN(c4ccc(F)cc4)CC3)c(=O)c2c(C)n1Cc1ccccc1F was read as Cruzain noTriton 4.8% and Cruzain Triton -3.1%.
CN(C)CCCN=c1c2ccccc2n(C)c2[nH]c(=O)n(C)c(=O)c12 was read as Cruzain noTriton 0.2% and Cruzain Triton 1.2%.
`CCOc1ccccc1C(=O)Nc1c(C(=O)Nc2ccc(F)cc2)oc2ccccc12` gave Cruzain noTriton 8.7% and Cruzain Triton -2.0%.
For CC1(C)CCC(C)(C)c2c1ccc(O)c2Cc1c(O)ccc2c1C(C)(C)CCC2(C)C the results were Cruzain noTriton 2.3% and Cruzain Triton 4.0%.
`O=C(Nc1ccc2oc(-c3cc(Br)ccc3Cl)nc2c1)c1cc2ccccc2o1` gave Cruzain noTriton 3.0% and Cruzain Triton 0.6%.
Screening Cc1ccccc1OCC(=O)N/N=C/c1ccc2c(c1)OCCO2 returned Cruzain noTriton -14.1% and Cruzain Triton -5.3%.
For NC(=S)n1[nH]c(-c2ccc([N+](=O)[O-])cc2)c(N=Nc2ccc(O)cc2)c1=O the results were Cruzain noTriton 0.631µM*, Cruzain Triton 0.355µM* and Papain inh -1.4%.
Screening Cc1oc(=O)c(NC(=O)c2ccccc2)cc1C(=O)c1ccccc1 returned Cruzain noTriton 0.794µM*, Cruzain Triton 3.16µM* and Papain inh 5.0%.
Screening Cc1ccc(C)c2c1[nH]c1ccccc12 returned Cruzain noTriton 8.9% and Cruzain Triton -11.2%.
CCOC(=O)c1cc(-c2ccccc2)n(CCC(=O)Nc2ccc(Cl)c(C(F)(F)F)c2)c1C was read as Cruzain noTriton -21.8% and Cruzain Triton -0.6%.
For Cc1ccc(OCc2nnc(NC(=O)c3ccco3)s2)cc1 the results were Cruzain noTriton -11.4% and Cruzain Triton -1.0%.
`O=C(Cc1c(O)c2ccccc2[nH]c1=O)N(Cc1ccccc1)Cc1ccccc1` gave Cruzain noTriton -3.1% and Cruzain Triton -2.6%.
Cc1cc(C)cc(OCCn2c(CCNC(=O)C3CCCCC3)nc3ccccc32)c1 was read as Cruzain noTriton 0.7%, Cruzain Triton 1.78µM* and Papain inh 1.6%.
`COc1cccc(-n2c(SCC(=O)Nc3ccc(F)cc3F)nc3c([nH]c4ccccc43)c2=O)c1` gave Cruzain noTriton -5.3% and Cruzain Triton -1.3%.
For S=C(NC1CCCCC1)N(CCc1nc2ccccc2[nH]1)C1CCCC1 the results were Cruzain noTriton 10.5%, Cruzain Triton 12.6µM* and Papain inh 6.6%.
CC(=O)c1ccc(NC(=O)C2=CC(c3ccc(C)cc3)=NS(=O)(=O)N2C)cc1 was read as Cruzain noTriton inconclusive and Cruzain Triton -4.6%.
For S=C(Nc1ccc(Oc2ccccc2)cc1)NC1CCCCCC1 the results were Cruzain noTriton 5.3% and Cruzain Triton -4.9%.
For CCCCNC(=O)C(CC)n1c(SCc2cccc(F)c2)nc2ccncc21 (stereo unspecified) the results were Papain inh -10.2%.
CCNc1nc(C#N)nc(Nc2ccccc2)n1 was read as Papain inh 5.62µM*.
`Cc1cccc(-c2nc3scc(CCNS(=O)(=O)c4ccc(F)cc4C)n3n2)c1` gave Cruzain noTriton 25.9% and Cruzain Triton -9.1%.
Screening Cc1cccc(NC(=O)C(NS(=O)(=O)c2cccc3nsnc23)c2ccccc2)c1C (stereo unspecified) returned Cruzain noTriton -21.4% and Cruzain Triton -4.1%.
For Cc1cc(OCCn2c(CCNC(=O)C3CCCCC3)nc3ccccc32)ccc1Cl the results were Cruzain noTriton -15.4%, Cruzain Triton 2.51µM* and Papain inh -6.4%.
For Cc1cc(C)c(Cn2c(C)c(CNCCCc3ccccc3)c(C(=O)O)c2C)c(C)c1 the results were Cruzain noTriton 9.9% and Cruzain Triton -2.3%.
For CCOC(=O)c1ccc(N=Cc2nc3ccccc3n2C)cc1 the results were Cruzain noTriton 3.9% and Cruzain Triton -1.1%.
CCCCCCC(=O)Nc1nc(C)c(-c2csc(Nc3ccc(Cl)cc3)n2)s1 was read as Cruzain noTriton inconclusive and Cruzain Triton 4.5%.
For c1ccc(CNc2oc(-c3ccccc3)nc2-c2ccccc2)cc1 the results were Cruzain noTriton -9.5% and Cruzain Triton -1.2%.
Screening CCCCn1c(CCNC(=O)CC)nc2ccccc21 returned Cruzain noTriton -6.5% and Cruzain Triton 0.3%.
Screening Cc1ccc2c(=O)cc(C(=O)Nc3ccc(S(=O)(=O)N(C)Cc4ccccc4)cc3)oc2c1C returned Cruzain noTriton 1.6% and Cruzain Triton -1.2%.
O=C(CCS(=O)(=O)c1nc(-c2ccc3c(c2)OCO3)cc(C(F)(F)F)n1)Nc1ccccc1C(F)(F)F was read as Cruzain noTriton inconclusive and Cruzain Triton -28.8%.
`COc1ccc2[nH]c3c(NCCN4CCCCC4)ncnc3c2c1` gave Cruzain noTriton 12.6µM*, Cruzain Triton 15.8µM* and Papain inh 5.0%.
For COc1ccc(OC)c(C(=O)c2c(N)c(-c3nc(-c4ccc(C)c(C)c4)cs3)c3ccccn23)c1 the results were Cruzain noTriton -6.0% and Cruzain Triton -1.9%.
Screening O=C(Nc1nc2c(F)cccc2s1)c1ccc2c(c1)OCCO2 returned Cruzain noTriton -5.7% and Cruzain Triton -3.7%.
Screening CC[C@@H](C)[C@H](NC(=O)OC(C)(C)C)c1nnc(S(=O)(=O)Cc2cc(C)ccc2C)o1 returned Cruzain noTriton 15.8µM*, Cruzain Triton 8.91µM* and Papain inh 15.8µM*.
Screening CCOc1ccccc1/C=C(\C#N)C(N)=O returned Cruzain noTriton -1.9% and Cruzain Triton 3.3%.
Screening Cc1cc(C)cc(OCCCn2c(CCNC(=O)C3CCCCC3)nc3ccccc32)c1 returned Cruzain noTriton 3.4%, Cruzain Triton 2µM* and Papain inh 25.1µM*.
O=S(=O)(Nc1nc2ccccc2nc1N1CCc2ccccc2C1)c1ccc(Cl)cc1 was read as Cruzain noTriton -76.0% and Cruzain Triton -4.6%.
Screening COc1cccc(-c2nc(-c3ccccc3)[nH]c(=O)c2C#N)c1 returned Cruzain noTriton -7.9% and Cruzain Triton 5.3%.
Screening Cc1cccc(C)c1OCCn1c(CCNC(=O)C2CCCCC2)nc2ccccc21 returned Cruzain noTriton 5.3%, Cruzain Triton 3.55µM* and Papain inh -25.9%.
COc1ccc(-c2nn(-c3ccccc3)cc2/C=C/C(=O)OCC(=O)Nc2ccc(C#N)cc2)cc1 was read as Cruzain noTriton inconclusive and Cruzain Triton -12.8%.
`CC(=O)NCCCc1nc2ccccc2n1Cc1ccc(C)cc1` gave Cruzain noTriton 2.1% and Cruzain Triton 3.2%.
